Laboratory results taken from PubChem BioAssay AID686949 (The Scripps Research Institute Molecular Screening Center, 2013).
In all, about 3,200 compounds went through this assay and about 2,200 (69%) were called active.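 How the source made its calls: active means activation, as change over the incubation, above the mean of all tested compounds plus 3 SD (cut at about 13% in these data); inactive means the rest.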 The set was probably picked from earlier hits. Only a sample is shown.

Biological target: Kallikrein-7 (Homo sapiens) (UniProt P49862)
Experiment: activation of human kallikrein-7 proenzyme – biochemical, fluorescence intensity, triplicate, confirmation (AID 686949)
Details: purified proKLK7, EDANS-DABCYL substrate fluorescence; at 7 µM; stronger effect = higher value

Sequence of Kallikrein-7 (Homo sapiens) (P49862 whole entry, looked up): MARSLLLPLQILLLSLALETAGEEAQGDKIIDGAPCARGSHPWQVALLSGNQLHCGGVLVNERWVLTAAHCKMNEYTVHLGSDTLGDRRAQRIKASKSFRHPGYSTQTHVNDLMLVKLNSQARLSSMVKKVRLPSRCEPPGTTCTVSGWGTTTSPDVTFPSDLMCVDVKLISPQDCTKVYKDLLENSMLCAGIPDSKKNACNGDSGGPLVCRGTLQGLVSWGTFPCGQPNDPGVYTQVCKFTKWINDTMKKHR

Compound | activation
COc1cccc(-c2nc3ccc(N4CCN(C)CC4)cc3[nH]2)c1 | 64% (active)
CCOc1ccc(-c2cc(C)[n+](CCN(CC)CC)c(-c3ccc(OCC)cc3)c2)cc1 | 19.2% (active)
CCOC(=O)c1c(N)n(CCN2CCOCC2)c2nc3ccccc3nc12 | 27.8% (active)
Cc1nc2ccc(N3CCN(C)CC3)cc2nc1C | 16.1% (active)
